The term viability denotes a read-out of living cells in per cent, often relative to untreated cells. For orientation: inhibition means the change of the read-out against control, counted positive when it falls.

Active and inactive are the calls of the source. Unless noted, how the calls were made is not given here.

System in the first assay: not listed separately
The assay can be described thus: liver-stage malaria parasite growth inhibition, primary screen, cell-based, HepG2, luciferase luminescence, HepG2 viability (AID 624349; in the data active means parasite load remaining mostly below about 12%, no sharp cut-off; inactive means mostly above about 10%;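 further: 100% = mean of DMSO negative control wells on the same plate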). The conditions noted are these: P. berghei liver stage in HepG2, luciferase luminescence, concentration not given here; parasite load remaining: stronger effect = lower value; viability: measured here: HepG2 viability without parasites.
Regarding `OC[C@H]1O[C@@H](n2cnc3c(N[C@H]4CCC[C@@H]4O)ncnc32)[C@@H](O)C1O` (stereo partly drawn), the parasite load remaining was 54.4% (inactive) and the viability worked out at 67.3%.

Regarding `OC[C@H]1O[C@@H](n2cnc3c(NC4CCCC4)nc(Cl)nc32)[C@@H](O)C1O` (stereo partly drawn), the parasite load remaining was 65.4% (inactive) and the viability was 67.2%.

Consider `COc1cc(CNC(=O)CCCC/C=C\C(C)C)ccc1O`, for which the parasite load remaining is 83.7% (inactive) and the viability is 75.2%.

System in another assay: not listed separately
The assay can be described thus: Cy5 fluorescence interference with SSB-bound oligo, artefact control for HCV NS3 helicase inhibitor project, biochemical, NIH Clinical Collection, E. coli SSB (AID 743268).
Conditions: not given
Turning to `OC[C@H]1O[C@@H](n2cnc3c(N[C@H]4CCC[C@@H]4O)ncnc32)[C@@H](O)C1O` (stereo partly drawn), the fluorescence ratio is 1.01 (inactive).

In the case of `OC[C@H]1O[C@@H](n2cnc3c(NC4CCCC4)nc(Cl)nc32)[C@@H](O)C1O` (stereo partly drawn), the fluorescence ratio is 0.94 (inactive).

For `COc1cc(CNC(=O)CCCC/C=C\C(C)C)ccc1O`, the fluorescence ratio was 0.95 (inactive).

A further assay relates to Hepatitis C virus NS3 helicase. The experiment in a line: HCV NS3 helicase inhibitors, primary screen, biochemical, fluorescence polarization, NIH Clinical Collection (AID 743270). To be noted: NS3 helicase binding to Cy5-dT15 DNA, stronger effect = higher value, concentration not given here. On the technique in general: Polarisation of emitted light reports the rotation of a fluorescent probe.
As for `OC[C@H]1O[C@@H](n2cnc3c(N[C@H]4CCC[C@@H]4O)ncnc32)[C@@H](O)C1O` (stereo partly drawn), the inhibition is -1.09% (inactive).

As for `OC[C@H]1O[C@@H](n2cnc3c(NC4CCCC4)nc(Cl)nc32)[C@@H](O)C1O` (stereo partly drawn), the inhibition was -2.84% (inactive).

In the case of `COc1cc(CNC(=O)CCCC/C=C\C(C)C)ccc1O`, the inhibition is -6.73% (inactive).

Another assay has as its target Single-stranded DNA-binding protein (Escherichia coli (strain K12)) (UniProt P0AGE0). The assay can be described thus: E. coli SSB displacement from DNA, counter-screen for HCV NS3 helicase inhibitor project, biochemical, fluorescence polarization, NIH Clinical Collection (AID 743271; in the data active means inhibition above about 28%). To be noted: stronger effect = higher value, concentration not given here. On the technique in general: Counterscreens check selectivity or assay interference.
Consider `OC[C@H]1O[C@@H](n2cnc3c(N[C@H]4CCC[C@@H]4O)ncnc32)[C@@H](O)C1O` (stereo partly drawn), for which the inhibition was -2.76% (inactive).

For the compound `OC[C@H]1O[C@@H](n2cnc3c(NC4CCCC4)nc(Cl)nc32)[C@@H](O)C1O` (stereo partly drawn), the inhibition is -1.97% (inactive).

In the case of `COc1cc(CNC(=O)CCCC/C=C\C(C)C)ccc1O`, the inhibition was 1.44% (inactive).

System in another assay: not listed separately
The experiment in a line: fluorescence interference in NS3h assay format, artefact control for HCV NS3 helicase inhibitor project, biochemical, NIH Clinical Collection (AID 743272).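 Further: HCV NS3 helicase with a Cy5 labelled single stranded DNA probe.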 To be noted: fluorescence interference counterscreen, stronger effect = lower value.
As to `OC[C@H]1O[C@@H](n2cnc3c(N[C@H]4CCC[C@@H]4O)ncnc32)[C@@H](O)C1O` (stereo partly drawn), the fluorescence ratio is 0.98 (inactive).

As for `OC[C@H]1O[C@@H](n2cnc3c(NC4CCCC4)nc(Cl)nc32)[C@@H](O)C1O` (stereo partly drawn), the fluorescence ratio was 0.97 (inactive).

On to `COc1cc(CNC(=O)CCCC/C=C\C(C)C)ccc1O`, for which the fluorescence ratio is 0.9 (inactive).

For the next assay, the system named is Neuropilin-2 / VEGF-C interaction (human). The experiment in a line: inhibitors of NRP2–VEGF-C binding, biochemical, microplate binding format, z-score (AID 743281). To be noted: microplate NRP2/VEGF-C binding assay; stronger effect = lower value.
On to `C=C1/C(=C\C=C2/CCCC3(C)[C@@H]([C@H](C)/C=C/[C@@H](O)C4CC4)CC[C@@H]23)C[C@@H](O)C[C@@H]1O` (stereo partly drawn), for which the call was inactive.

With `C#C[C@]1(O)CC[C@H]2[C@@H]3[C@H](C)CC4=C(CCC(=O)C4)[C@H]3CCC21C` (stereo partly drawn), the compound was classed as inactive.

Regarding `OC[C@H]1O[C@@H](n2cnc3c(N[C@H]4CCC[C@@H]4O)ncnc32)[C@@H](O)C1O` (stereo partly drawn), the z-score was -0.495 (inactive).

As to `CC12C=CC(=O)C=C1CC[C@@H]1[C@@H]2[C@@H](O)CC2(C)[C@H]1CC[C@]2(O)C(=O)COC(=O)CCC(=O)O` (stereo partly drawn), the call was inactive.

Turning to `OC[C@H]1O[C@@H](n2cnc3c(NC4CCCC4)nc(Cl)nc32)[C@@H](O)C1O` (stereo partly drawn), the z-score was -0.619 (inactive).

Regarding `CC(=O)OC12CO[C@@H]1C[C@H](O)[C@@]1(C)C(=O)[C@H](O)C3=C(C)[C@@H](OC(=O)[C@H](O)[C@@H](NC(=O)OC(C)(C)C)c4ccccc4)CC(O)([C@@H](OC(=O)c4ccccc4)[C@H]21)C3(C)C` (stereo partly drawn), the outcome was inactive.

`C[C@@H]1C[C@H]2[C@@H]3C[C@H](F)C4=CC(=O)C(Cl)=CC4(C)[C@@]3(F)[C@@H](O)CC2(C)[C@@]1(O)C(=O)CO` (stereo partly drawn): the compound was classed as inactive.

In the case of `CC12CC[C@@H]3c4ccc(O)cc4CC[C@H]3[C@@H]1CC[C@@H]2O` (stereo partly drawn), the outcome was inactive.

Turning to `CC12CC[C@@H]3c4ccc(OS(=O)(=O)O)cc4CC[C@H]3[C@@H]1CCC2=O` (stereo partly drawn), the compound was called inactive.

In the case of `C/C=C1/[C@H]2C=C(C)C[C@]1(N)c1ccc(=O)[nH]c1C2`, the compound was called inactive.

As for `C#C[C@]1(O)CC[C@H]2[C@@H]3CCc4cc(O)ccc4[C@H]3CCC21C` (stereo partly drawn), the call was inactive.

In the case of `CC(=O)O[C@H]1C[C@@H]2CC[C@@H]3[C@H](CCC4(C)[C@H]3C[C@H]([N+]3(C)CCCCC3)[C@@H]4OC(C)=O)C2(C)C[C@@H]1N1CCCCC1` (stereo partly drawn), the compound was classed as inactive.

For `CCC(=O)O[C@]1(C(=O)SCF)[C@H](C)C[C@H]2[C@@H]3C[C@H](F)C4=CC(=O)C=CC4(C)[C@@]3(F)[C@@H](O)CC21C` (stereo partly drawn), the compound was called inactive.

Regarding `C=CC[C@@H]1/C=C(\C)C[C@H](C)C[C@H](OC)[C@H]2OC(O)(C(=O)C(=O)N3CCCC[C@H]3C(=O)O[C@H](/C(C)=C/[C@@H]3CC[C@@H](O)[C@H](OC)C3)[C@H](C)[C@@H](O)CC1=O)[C@H](C)C[C@@H]2OC`, the compound was called inactive.

In the case of `CC(C)(C)NC(=O)[C@H]1CC[C@H]2[C@@H]3CC[C@H]4NC(=O)C=CC4(C)[C@H]3CCC12C` (stereo partly drawn), the call was inactive.

For the compound `CCOC(=O)O[C@]1(C(=O)OCCl)CC[C@H]2[C@@H]3CCC4=CC(=O)C=CC4(C)[C@H]3[C@@H](O)CC21C` (stereo partly drawn), the compound was classed as inactive.

As for `C[C@@H]1C[C@H]2[C@@H]3CCC4=CC(=O)C=CC4(C)[C@@]3(F)[C@@H](O)CC2(C)[C@H]1C(=O)CO` (stereo partly drawn), the outcome was inactive.

Consider `CC(=O)O[C@]1(C(C)=O)CC[C@H]2[C@@H]3C=C(C)C4=CC(=O)CCC4(C)[C@H]3CCC21C` (stereo partly drawn), for which the call was inactive.

In the case of `C#C[C@]1(O)CC[C@H]2[C@@H]3CCC4=CC(=O)CC[C@@H]4[C@H]3CCC21CC` (stereo partly drawn), the compound was classed as inactive.

As for `CC(=O)[C@H]1CC[C@H]2[C@@H]3CCC4=CC(=O)CCC4(C)[C@H]3CCC12C` (stereo partly drawn), the call was inactive.

Turning to `N[C@@H](C(=O)N[C@@H]1C(=O)N2C(C(=O)O)=C(CSC3CNNN3)CS[C@H]12)c1ccc(O)cc1` (stereo partly drawn) (tested in a mixture with another compound), the result was inactive.

Turning to `CO[C@H]1C=CO[C@@]2(C)Oc3c(C)c(O)c4c(O)c(c(/C=N/N5CCN(C6CCCC6)CC5)c(O)c4c3C2=O)NC(=O)/C(C)=C\C=C[C@H](C)[C@H](O)[C@@H](C)[C@@H](O)[C@@H](C)[C@H](OC(C)=O)[C@@H]1C`, the compound was classed as inactive.

On to `C#C[C@]1(O)CC[C@H]2[C@@H]3CCc4cc(OC)ccc4[C@H]3CCC21C` (stereo partly drawn), for which the call was inactive.

For `COc1cc(CNC(=O)CCCC/C=C\C(C)C)ccc1O`, the z-score was 1.86 (inactive).

Turning to `C=C1/C(=C\C=C2/CCCC3(C)[C@@H]([C@H](C)CCCC(C)(C)O)CC[C@@H]23)C[C@@H](O)C[C@@H]1O` (stereo partly drawn), the compound was called inactive.

For `C=CC1=C(C(=O)O)N2C(=O)[C@@H](NC(=O)/C(=N/OCC(=O)O)c3csc(N)n3)[C@H]2SC1`, the outcome was inactive.

Take `CC#C[C@]1(O)CC[C@H]2[C@@H]3CCC4=CC(=O)CCC4=C3[C@@H](c3ccc(N(C)C)cc3)CC21C` (stereo partly drawn): the compound was classed as inactive.

In the case of `CC12CCC(=O)C=C1CC[C@@H]1[C@@H]2[C@@H](O)CC2(C)[C@@H](C(=O)CO)CC[C@@H]12` (stereo partly drawn), the call was inactive.

On to `CC[C@H]1OC(=O)[C@H](C)C(=O)[C@H](C)[C@@H](O[C@@H]2O[C@H](C)C[C@H](N(C)C)[C@H]2O)[C@](C)(OC)C[C@@H](C)C(=O)[C@H](C)[C@@H]2N(CCCCn3cnc(-c4cccnc4)c3)C(=O)OC21C` (stereo partly drawn), for which the result was inactive.

Consider `CO[C@H]1C=CO[C@@]2(C)Oc3c(C)c(O)c4c(O)c(c5c(nc6cc(C)ccn65)c4c3C2=O)NC(=O)/C(C)=C\C=C[C@H](C)[C@H](O)[C@@H](C)[C@@H](O)[C@@H](C)[C@H](OC(C)=O)[C@@H]1C`, for which the outcome was inactive.

(Values after PubChem BioAssay.)
